The results in this text go back to PubChem BioAssay (NCATS).

Records with an inconclusive call do not appear. The source made the active and inactive calls. Unless noted, calls follow the shape of the dose curve; as a rule, active = well fitted curve in the direction sought with a large enough effect; inconclusive = small, poorly fitted or top-dose-only effect, or another doubt; inactive = no such curve, though single readings can be large; an effect the other way counts as inactive or inconclusive.

Experiment [1] has as its target Ferritin light chain (Equus caballus) (UniProt P02791). The experiment in a line: qHTS Validation Assay for Identification of Novel General Anesthetics (AID 2323). Also: series mostly up to about 77 µM. An outline of the steps:
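Normalized fluorescence response, scaled between free 1-AMA and 1-AMA/apoferritin complex, fitted to a four-parameter Hill equation for concentration-effect values. Binding mix: 10 uM horse-spleen apoferritin, 50% saturated 1-AMA in PBS; read 380/535 nm after 10 min.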
Background: In qHTS, concentration-response curves come from the screen itself.

For experiment [2], the target named is ATP-dependent DNA helicase Q1 (Homo sapiens) (UniProt P46063). The experiment in a line: qHTS Validation Assay for Inhibitors of RecQ-Like Dna Helicase 1 (RECQ1) (AID 2353). An outline of the steps: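 50 nM RECQ1T1 preincubated 15 min with compound in Tris pH 8.0 buffer with MgCl2, DTT, Tween-20 and 2.5 ug/ml poly(dI-dC); started with 200 nM TAMRA/BHQ-2 forked duplex and 2 mM ATP. Unwinding read as fluorescence (525/598 nm), two reads 2 h apart.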

Experiment [3] has as its target RecQ-like DNA helicase BLM (Homo sapiens) (UniProt P54132). The experiment can be described thus: qHTS Validation Assay for Inhibitors of Bloom's syndrome helicase (BLM) (AID 2364). An outline of the steps: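 Forked 20-bp duplex substrate (200 nM, TAMRA/BHQ-2) plus 2 mM ATP added after 15 min compound preincubation with 50 nM enzyme, pH 8.0, poly(dI-dC) 2.5 ug/ml. Strand separation followed by fluorescence (525/598 nm) over 2 h, normalized to enzyme-free and DMSO controls.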

The nature of experiment [4]: Cytometric Cell-Based qHTS for Inhibitors of the mTORC1 Signaling Pathway in MEF (Tsc2-/-, p53-/-) Cells (AID 2660).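 Also: percent of cells above a phospho-rpS6 to PI ratio cutoff in each well; series mostly up to about 38 µM.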 An outline of the steps: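 Tsc2-/-, p53-/- MEFs (empty vector) exposed to compound 24 h at 37 C, fixed, stained with Alexa-488 anti-phospho-rpS6 Ser235/236 and propidium iodide. Acumen laser scanning; phospho-S6/PI ratio thresholded against 7.5 nM rapamycin, reported as % positive cells.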

A short description of experiment [5]: High Content Imaging Cell-Based qHTS for Inhibitors of the mTORC1 Signaling Pathway in MEF (Tsc2-/-, p53-/-) Cells (AID 2666).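 Also: percent of cells scored positive for phospho-rpS6 Ser235/236 immunostaining by imaging.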 An outline of the steps:
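Cells were plated, dosed with compound after 24 hrs, and incubated another 24 hrs at 37 degree Celsius. Fixed cells were immunostained for phospho-rpS6 Ser235/236 and counterstained, and the normalized signal was scored as % active cells against rapamycin and DMSO controls.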

Experiment [6] can be described thus: Validation screen for small molecules that induce DNA re-replication in MCF 10A normal breast cells (AID 463097). Also: nearly all actives have a fitted effect of over 60% in size. Also: potency is read from the fitted curve at half-maximal effect. An outline of the steps:
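Following 48 hr compound incubation (37 C, 5% CO2), MCF 10A cells receive Hoechst for 40 min at 37 C. Nuclei are then scanned (excitation 405 nm, emission 500-530 nm) for total fluorescence intensity.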

The target in experiment [7] is DNA polymerase III PolC-type (Bacillus subtilis (strain 168)) (UniProt P13267). The experiment can be described thus: qHTS Validation Assay for the Inhibitors of DNA Replication in Gram-Positive Bacteria (AID 485295).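 Also: reconstituted holoenzyme with PolC plus beta clamp SSB and primase; PicoGreen fluorescence of double-stranded DNA made on primed circular M13 template; series mostly up to about 57 µM.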 An outline of the steps: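 Inhibition of DNA synthesis by the reconstituted PolC holoenzyme, monitored through PicoGreen staining of dsDNA formed from ssM13Gori, dNTPs and NTPs, with compound preincubation and room-temperature reaction.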

Experiment [8] concerns the target Tumor susceptibility gene 101 protein (Homo sapiens) (UniProt Q99816). The experiment can be described thus: qHTS Validation Assay for Iinhibitors of HIV-1 Budding by Blocking the Interaction of PTAP/TSG101 (AID 485342; calls by dose curve). An outline of the steps: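 Compound wells held the Tsg101 binding domain (10 uM) and a FITC-conjugated PTAP peptide (50 nM) in buffer at pH 7.5 containing 0.15 M NaCl and 0.01% Tween 20; polarization was recorded after 20 min, r.t.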

The nature of experiment [9]: qHTS Validation Assay to Find Inhibitors of Chronic Active B-Cell Receptor Signaling (AID 485345; active = well fitted curve in the direction sought with a large enough effect in the main read-out, with a control signal flat, not every such curve was filed as active). An outline of the steps:
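Read-out: ratio of filter-corrected green (IkappaBalpha fusion) to red (native) luciferase signal in doxycycline-induced TMD8 cells after 4 h at 37C. Titration spanned 46 uM–3 nM; Data were normalised to basal cells and 10 uM MG-132 wells.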

The target of experiment [10] is Beta-2 adrenergic receptor (Homo sapiens) (UniProt P07550). The experiment can be described thus: qHTS validation assay of beta-arrestin-biased ligands of beta2-adrenergic receptor (AID 485366). An outline of the steps:
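Tango cells expressing recombinant beta2-AR and beta-arrestin with tTA-driven luciferase, in DMEM with 1% FBS. Compounds were titrated up to 46 microM for 18 hr at 37 degrees C. Luminescence was read 15 min after substrate; curves were fitted and class-assigned.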

Experiment [11] has as its target ATP-dependent 6-phosphofructokinase (Trypanosoma brucei brucei) (UniProt O15648). The experiment in a line: qHTS Validation Assay to Find Inhibitors of T. brucei phosphofructokinase (AID 485368). An outline of the steps:
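Activity was read as ADP production by luminescence (ADP-Glo) after 45 min at room temperature. The enzyme was 1.25nM PFK in 0.1M TEA pH 8.0 with 0.5 mM F6P, 0.1mM ATP and 5 mM MgCl2. Compounds were titrated up to 57 uM and % activity normalized to no-enzyme and full-enzyme controls.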

For experiment [12], the target named is Thioredoxin reductase 1, cytoplasmic (Rattus norvegicus) (UniProt O89049). The experiment can be described thus: qHTS Assay for Substrates of Mammalian Selenoprotein Thioredoxin Reductase 1 (TrxR1) (AID 488772).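 Also: NADPH fluorescence in the first read after selenite addition and not the 8 min delta; series mostly up to about 57 µM; a drop in NADPH fluorescence below the no-compound background marks a TrxR1 substrate.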 An outline of the steps:
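Quantitative HTS in Tris-HCl buffer at pH 7.5 with EDTA and Tween-20, using rat TrxR1, 400 uM NADPH and 400 uM selenite (final). A fall in initial NADPH fluorescence relative to background marked substrate behaviour.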

The target is the same in experiment [13]. The experiment in a line: qHTS Assay for Inhibitors of Mammalian Selenoprotein Thioredoxin Reductase 1 (TrxR1) (AID 488773).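 Also: drop in NADPH fluorescence over an 8 min run after selenite addition; series mostly up to about 57 µM; nearly all actives have a fitted effect of over 40% in size.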 The following applies: Potency: inhibition. An outline of the steps: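 Steps: enzyme (90 nM) plus NADPH (400 uM final), 5 min at ~22 deg C; compound added, 15 min; selenite (400 uM final) added; fluorescence followed for 8 min. Concentration-response curves derived from the normalized delta values.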

A short description of experiment [14]: High Content Imaging Cell-Based qHTS for Inhibitors of the mTORC1 Signaling Pathway in MEF Cells (AID 2667).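 Also: Tsc2-/- p53-/- MEFs stably re-expressing wild-type Tsc2 exposed 24 h; series mostly up to about 38 µM.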 An outline of the steps:
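Immunofluorescence for rpS6 phosphorylation in MEFs of Tsc2-/-, p53-/- background rescued with WT Tsc2. Compound exposure lasted 24 hrs. Inhibition was scored against rapamycin-treated control wells.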

A short description of experiment [15]: Cytometry Cell-Based qHTS for Inhibitors of the mTORC1 Signaling Pathway in MEF cells (AID 2668).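 Also: Tsc2-/- p53-/- mouse embryonic fibroblasts stably re-expressing wild-type Tsc2; percent cells positive for phospho-rpS6 Ser235/236 relative to propidium iodide stain; series mostly up to about 38 µM.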 An outline of the steps:
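In MEFs grown in DMEM + 10% FBS, a 24 hrs compound exposure preceded imaging of phospho-rpS6 Ser235/236 by laser-scanning cytometry.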

Experiment [16] deals with Ubiquitin carboxyl-terminal hydrolase 2 (Homo sapiens) (UniProt O75604). The experiment in a line: qHTS Validation Assay for Inhibitors of Ubiquitin-specific Protease USP2a Using CHOP2 as the Reporter (AID 463106). An outline of the steps: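 10nM USP2 core + cpd, 30min RT; add 25nM Ub-CHOP2/25nM substrate; 60min RT; FI 485/531nm. Buffer Tris pH 8.0, CaCl2, BME, CHAPS. Norm. to NEM = 100% inhibition; time-zero read flags fluorescent artifacts.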
Sequence of Ubiquitin carboxyl-terminal hydrolase 2 (Homo sapiens) (O75604 whole entry, looked up): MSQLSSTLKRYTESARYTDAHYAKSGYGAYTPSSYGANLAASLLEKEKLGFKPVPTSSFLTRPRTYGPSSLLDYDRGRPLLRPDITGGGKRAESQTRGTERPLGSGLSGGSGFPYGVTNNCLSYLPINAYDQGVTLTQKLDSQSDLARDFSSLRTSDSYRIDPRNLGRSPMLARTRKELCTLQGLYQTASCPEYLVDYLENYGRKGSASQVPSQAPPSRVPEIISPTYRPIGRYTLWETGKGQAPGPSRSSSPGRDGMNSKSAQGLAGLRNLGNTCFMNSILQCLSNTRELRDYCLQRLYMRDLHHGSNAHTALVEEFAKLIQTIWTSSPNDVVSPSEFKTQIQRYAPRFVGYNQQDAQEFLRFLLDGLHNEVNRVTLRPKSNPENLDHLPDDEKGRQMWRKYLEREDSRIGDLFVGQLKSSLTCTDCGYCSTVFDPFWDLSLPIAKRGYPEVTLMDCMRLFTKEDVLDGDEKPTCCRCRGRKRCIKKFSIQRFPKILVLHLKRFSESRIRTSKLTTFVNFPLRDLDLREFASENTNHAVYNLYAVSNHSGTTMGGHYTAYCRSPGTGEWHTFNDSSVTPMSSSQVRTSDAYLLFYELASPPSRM

Experiment [17] is described as follows: Quantitative high throughput screen for delayed death inhibitors of the malarial parasite plastid, 96 hour incubation (AID 488745).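 Also: luciferase-expressing P. falciparum in erythrocytes at 2% hematocrit and 0.1% parasitemia; series mostly up to about 29 µM; nearly all actives have a fitted effect of over 70% in size.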 An outline of the steps: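 Infected erythrocytes were added to compound in Albumax-supplemented RPMI 1640 at 0.1% parasitemia and 2% hematocrit (final), incubated 96 h at 37 C under 5% CO2, then luciferase reagent was added and luminescence measured.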

The nature of experiment [18]: Quantitative high throughput screen for delayed death inhibitors of the malarial parasite plastid, 48 hour incubation (AID 488752). Also: nearly all actives have a fitted effect of over 65% in size. An outline of the steps: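 Readout is firefly luciferase luminescence from a reporter integrated into the parasite genome, with lower signal taken as inhibited growth. Infected red cells (0.1% parasitemia, 2% hematocrit final) are cultured with compound for one 48 h cycle at 37 C.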

Experiment [19] addresses Flap endonuclease 1 (Homo sapiens) (UniProt P39748). The experiment can be described thus: qHTS Validation Assay for the Inhibitors of Human Flap endonuclease 1 (FEN1) (AID 488816). An outline of the steps:
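Readings taken at 0 and 15 min after starting the reaction with 50 nM (final) substrate supplied the signal. Compounds had first sat with 10 nM FEN1 reagent for 15 min at room temperature. Values come from Hill-equation concentration-response fits.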

In experiment [20] the target is M-phase phosphoprotein 8 (Homo sapiens) (UniProt Q99549). The experiment can be described thus: qHTS Validation Assay for Inhibitors for MPP8 Chromodomain Interactions with Methylated Histone Tails (AID 488949).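 Also: AlphaScreen signal from MPP8 chromodomain bound to biotinylated H3K9me3 peptide; top concentration of the series differs between compounds; nearly all actives have a fitted effect of over 55% in size.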 An outline of the steps: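 Chemiluminescent proximity assay: histidine-tag capture via nickel acceptor beads, biotin peptide via streptavidin donor beads. Protein and peptide each at 50 nM, pH 7.4, with 30 min incubations at room temperature for complex formation, compound exposure and bead binding.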
Sequence of M-phase phosphoprotein 8 (Homo sapiens) (Q99549 whole entry, looked up): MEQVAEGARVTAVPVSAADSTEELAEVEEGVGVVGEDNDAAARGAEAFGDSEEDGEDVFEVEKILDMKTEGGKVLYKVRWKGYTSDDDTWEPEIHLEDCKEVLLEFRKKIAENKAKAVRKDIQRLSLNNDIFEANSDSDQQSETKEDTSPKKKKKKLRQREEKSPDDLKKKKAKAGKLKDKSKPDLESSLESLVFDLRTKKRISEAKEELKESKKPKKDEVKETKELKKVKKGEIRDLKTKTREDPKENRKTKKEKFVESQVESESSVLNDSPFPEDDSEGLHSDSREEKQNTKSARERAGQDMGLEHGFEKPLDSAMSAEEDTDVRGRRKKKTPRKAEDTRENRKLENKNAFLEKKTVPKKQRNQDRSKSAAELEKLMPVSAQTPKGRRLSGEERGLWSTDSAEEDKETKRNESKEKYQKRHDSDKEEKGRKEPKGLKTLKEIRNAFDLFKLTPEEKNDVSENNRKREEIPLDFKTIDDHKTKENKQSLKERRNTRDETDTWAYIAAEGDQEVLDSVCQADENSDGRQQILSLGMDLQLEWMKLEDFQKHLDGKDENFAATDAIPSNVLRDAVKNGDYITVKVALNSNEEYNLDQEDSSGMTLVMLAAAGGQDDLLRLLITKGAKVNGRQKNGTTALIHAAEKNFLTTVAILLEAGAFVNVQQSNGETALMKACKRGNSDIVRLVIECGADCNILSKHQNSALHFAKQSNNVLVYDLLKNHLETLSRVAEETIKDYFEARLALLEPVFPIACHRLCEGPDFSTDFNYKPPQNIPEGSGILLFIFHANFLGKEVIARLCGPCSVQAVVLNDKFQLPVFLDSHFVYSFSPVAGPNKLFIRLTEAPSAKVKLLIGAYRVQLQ

Sequence of RecQ-like DNA helicase BLM (Homo sapiens) (P54132 whole entry, looked up): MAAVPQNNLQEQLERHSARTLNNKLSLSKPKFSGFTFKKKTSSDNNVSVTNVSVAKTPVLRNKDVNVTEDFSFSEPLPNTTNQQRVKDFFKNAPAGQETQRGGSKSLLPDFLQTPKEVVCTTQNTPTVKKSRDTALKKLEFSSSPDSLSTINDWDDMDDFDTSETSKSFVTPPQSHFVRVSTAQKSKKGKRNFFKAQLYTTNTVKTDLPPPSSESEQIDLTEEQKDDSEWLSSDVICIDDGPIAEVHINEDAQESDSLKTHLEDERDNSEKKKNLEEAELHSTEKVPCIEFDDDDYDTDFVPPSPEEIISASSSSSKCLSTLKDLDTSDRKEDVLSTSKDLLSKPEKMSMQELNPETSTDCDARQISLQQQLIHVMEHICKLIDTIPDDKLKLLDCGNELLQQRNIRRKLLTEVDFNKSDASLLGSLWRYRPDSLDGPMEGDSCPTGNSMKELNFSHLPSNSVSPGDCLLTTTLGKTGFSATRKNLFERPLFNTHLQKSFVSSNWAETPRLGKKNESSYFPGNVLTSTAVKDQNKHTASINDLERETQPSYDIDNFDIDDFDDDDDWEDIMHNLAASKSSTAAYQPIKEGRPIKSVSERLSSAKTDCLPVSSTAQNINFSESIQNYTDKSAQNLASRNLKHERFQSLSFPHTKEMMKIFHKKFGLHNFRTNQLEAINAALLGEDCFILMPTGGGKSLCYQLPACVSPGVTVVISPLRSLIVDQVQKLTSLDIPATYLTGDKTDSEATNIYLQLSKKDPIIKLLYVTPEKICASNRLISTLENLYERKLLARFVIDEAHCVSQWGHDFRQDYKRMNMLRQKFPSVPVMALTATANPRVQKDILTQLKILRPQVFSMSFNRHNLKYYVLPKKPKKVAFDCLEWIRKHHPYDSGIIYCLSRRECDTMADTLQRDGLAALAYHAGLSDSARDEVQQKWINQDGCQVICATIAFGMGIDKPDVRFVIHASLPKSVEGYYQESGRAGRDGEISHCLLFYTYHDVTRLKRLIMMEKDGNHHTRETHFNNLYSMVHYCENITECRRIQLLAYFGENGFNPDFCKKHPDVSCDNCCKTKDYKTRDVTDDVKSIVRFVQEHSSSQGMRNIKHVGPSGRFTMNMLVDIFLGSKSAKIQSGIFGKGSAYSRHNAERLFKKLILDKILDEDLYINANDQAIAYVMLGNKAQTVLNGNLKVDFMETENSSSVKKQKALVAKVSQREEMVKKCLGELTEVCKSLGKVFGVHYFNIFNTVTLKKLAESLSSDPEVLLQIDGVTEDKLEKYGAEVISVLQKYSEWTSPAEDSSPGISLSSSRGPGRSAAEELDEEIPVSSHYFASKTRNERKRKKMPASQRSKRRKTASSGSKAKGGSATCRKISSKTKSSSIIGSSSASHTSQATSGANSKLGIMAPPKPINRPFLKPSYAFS
Sequence of Beta-2 adrenergic receptor (Homo sapiens) (P07550 whole entry, looked up): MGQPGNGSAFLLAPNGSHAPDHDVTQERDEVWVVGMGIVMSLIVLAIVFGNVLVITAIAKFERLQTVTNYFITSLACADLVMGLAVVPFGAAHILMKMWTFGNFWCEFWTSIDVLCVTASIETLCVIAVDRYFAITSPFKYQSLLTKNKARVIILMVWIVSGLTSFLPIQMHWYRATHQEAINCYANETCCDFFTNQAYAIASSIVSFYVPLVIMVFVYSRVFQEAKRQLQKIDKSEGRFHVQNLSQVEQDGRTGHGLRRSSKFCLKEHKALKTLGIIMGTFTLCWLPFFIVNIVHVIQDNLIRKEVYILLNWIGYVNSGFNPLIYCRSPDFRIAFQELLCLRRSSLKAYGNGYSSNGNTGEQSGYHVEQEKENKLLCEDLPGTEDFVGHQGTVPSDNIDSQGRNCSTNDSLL
Sequence of Flap endonuclease 1 (Homo sapiens) (P39748 whole entry, looked up): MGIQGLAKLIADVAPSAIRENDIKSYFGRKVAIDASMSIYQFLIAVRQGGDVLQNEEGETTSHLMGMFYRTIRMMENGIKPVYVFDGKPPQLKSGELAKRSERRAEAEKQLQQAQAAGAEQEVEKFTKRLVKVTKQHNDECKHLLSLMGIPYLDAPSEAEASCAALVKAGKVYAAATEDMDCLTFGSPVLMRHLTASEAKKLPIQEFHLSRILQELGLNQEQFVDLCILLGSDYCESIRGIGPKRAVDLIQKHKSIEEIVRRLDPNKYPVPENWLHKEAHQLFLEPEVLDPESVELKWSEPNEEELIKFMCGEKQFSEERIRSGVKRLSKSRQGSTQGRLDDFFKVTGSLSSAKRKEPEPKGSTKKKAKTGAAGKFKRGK
Sequence of Tumor susceptibility gene 101 protein (Homo sapiens) (Q99816 whole entry, looked up, the tested form may be a part): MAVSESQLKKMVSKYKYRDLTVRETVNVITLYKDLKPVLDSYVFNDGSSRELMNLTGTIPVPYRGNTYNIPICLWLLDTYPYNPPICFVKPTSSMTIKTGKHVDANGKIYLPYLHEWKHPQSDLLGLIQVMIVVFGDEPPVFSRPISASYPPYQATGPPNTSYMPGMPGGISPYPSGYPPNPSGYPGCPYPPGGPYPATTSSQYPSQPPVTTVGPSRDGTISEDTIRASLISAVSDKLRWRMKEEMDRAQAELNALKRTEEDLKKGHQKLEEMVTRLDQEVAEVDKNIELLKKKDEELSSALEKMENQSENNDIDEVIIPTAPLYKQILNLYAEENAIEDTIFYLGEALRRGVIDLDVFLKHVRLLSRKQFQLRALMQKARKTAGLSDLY
Sequence of Thioredoxin reductase 1, cytoplasmic (Rattus norvegicus) (O89049 whole entry, looked up): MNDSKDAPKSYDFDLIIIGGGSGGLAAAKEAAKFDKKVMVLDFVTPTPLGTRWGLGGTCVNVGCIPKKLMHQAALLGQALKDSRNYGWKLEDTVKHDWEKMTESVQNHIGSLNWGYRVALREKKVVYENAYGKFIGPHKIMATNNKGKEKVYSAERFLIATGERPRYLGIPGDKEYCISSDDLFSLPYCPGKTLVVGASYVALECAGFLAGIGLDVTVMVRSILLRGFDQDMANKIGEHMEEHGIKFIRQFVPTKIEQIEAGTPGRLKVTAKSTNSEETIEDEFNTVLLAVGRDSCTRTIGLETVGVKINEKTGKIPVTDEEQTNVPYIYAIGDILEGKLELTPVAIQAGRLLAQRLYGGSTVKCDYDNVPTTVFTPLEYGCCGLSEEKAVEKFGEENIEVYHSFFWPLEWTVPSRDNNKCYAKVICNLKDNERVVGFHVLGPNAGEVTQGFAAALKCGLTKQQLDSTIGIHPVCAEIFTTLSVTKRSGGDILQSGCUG
Sequence of ATP-dependent 6-phosphofructokinase (Trypanosoma brucei brucei) (O15648 whole entry, looked up): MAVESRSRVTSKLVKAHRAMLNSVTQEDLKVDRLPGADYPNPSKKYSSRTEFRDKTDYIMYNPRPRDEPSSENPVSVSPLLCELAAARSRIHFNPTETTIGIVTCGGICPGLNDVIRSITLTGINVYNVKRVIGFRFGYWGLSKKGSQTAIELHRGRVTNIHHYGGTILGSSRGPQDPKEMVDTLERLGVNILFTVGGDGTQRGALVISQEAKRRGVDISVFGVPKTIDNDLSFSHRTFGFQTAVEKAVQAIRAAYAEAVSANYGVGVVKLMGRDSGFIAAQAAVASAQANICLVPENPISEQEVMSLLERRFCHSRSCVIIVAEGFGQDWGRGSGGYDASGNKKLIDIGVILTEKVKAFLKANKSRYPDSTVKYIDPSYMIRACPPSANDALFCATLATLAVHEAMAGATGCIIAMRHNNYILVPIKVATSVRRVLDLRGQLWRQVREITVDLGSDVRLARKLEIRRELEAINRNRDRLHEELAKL

Regarding `COc1cc2nc(N3CCN(C(=O)c4ccco4)CC3)nc(N)c2cc1OC`, the Potency result in experiment [1], in experiment [2], in [3], in experiment [5], in experiment [7] and in experiment [9] was “inactive” throughout. The Potency entry in experiment [11] and in [13] was “inactive” throughout. Further, the compound was called inactive in experiment [4], in experiment [8], in experiment [10] and in experiment [12]. Besides, the Potency in experiment [6] is 15.8 µM (active).
Turning to `CCC1(C)CC(=O)NC1=O` (stereo not drawn), the Potency result in experiment [1], in [2], in [3], in experiment [5], in experiment [14] and in [15] was “inactive” throughout. Also, the Potency result in experiment [6], in experiment [16], in [7], in [9], in experiment [11] and in [17] was “inactive” each time. The Potency entry in experiment [18], in [13], in experiment [19] and in experiment [20] was “inactive” in each case. For the same compound, the result in experiment [4], in [8], in [10] and in experiment [12] was inactive.
Consider `CC(COc1ccccc1)N(CCCl)Cc1ccccc1` (stereo not drawn), for which the Potency result in [1], in [2], in experiment [3], in experiment [5], in experiment [15] and in experiment [6] was “inactive” each time. Further, the Potency entry in experiment [7], in experiment [9], in [17], in experiment [18] and in experiment [13] was “inactive” in each case. Also, the call in [4], in experiment [8], in experiment [10] and in [12] was inactive.
Turning to `O=C(c1ccc(F)cc1)C1CCN(CCn2c(=O)[nH]c3ccccc3c2=O)CC1`, the Potency result in experiment [1], in [2], in experiment [3], in experiment [5], in experiment [14] and in experiment [15] was “inactive” throughout. Further, the Potency result in [6], in experiment [16], in [7], in experiment [9], in experiment [13] and in experiment [19] was “inactive” each time. Moreover, the Potency result in experiment [20] is “inactive”. Besides, the compound was classed as inactive in experiment [4], in experiment [8], in experiment [10] and in experiment [12].
Regarding `Cn1c(=O)c2[nH]cnc2n(C)c1=O`, the Potency result in experiment [1], in experiment [2], in experiment [3], in [5], in experiment [15] and in experiment [6] was “inactive” throughout. In addition, the Potency entry in [16], in [7], in experiment [17], in experiment [18], in [13] and in experiment [19] was “inactive” in each case. In [20], the Potency entry was “inactive”. The call in experiment [4], in experiment [8], in experiment [10] and in experiment [12] was inactive.
Take `CC(C)NCC(O)COc1ccc(CCOCC2CC2)cc1` (stereo not drawn): the Potency result in experiment [1], in experiment [2], in [5], in experiment [15], in experiment [6] and in experiment [16] was “inactive” each time. Besides, the Potency entry in experiment [7], in [9], in experiment [11], in experiment [18], in experiment [13] and in experiment [19] was “inactive” each time. Moreover, the Potency entry in experiment [20] is “inactive”. Further, the compound was called inactive in [4], in experiment [8] and in experiment [12].
Take `CN1CCN(C2=Nc3cc(Cl)ccc3Nc3ccccc32)CC1`: the Potency entry in [1], in experiment [2], in experiment [5], in experiment [14], in experiment [15] and in experiment [6] was “inactive” in each case. Besides, the Potency entry in experiment [7], in experiment [9], in experiment [11] and in experiment [13] was “inactive” each time. For the same compound, the outcome in experiment [4], in [8] and in experiment [10] was inactive.
On to `N[C@@H](Cc1c[nH]c2ccc(O)cc12)C(=O)O`, for which the Potency entry in experiment [1], in [2], in experiment [5], in experiment [6], in experiment [7] and in [18] was “inactive” throughout. Also, the Potency entry in experiment [19] and in experiment [20] was “inactive” throughout. The compound was called inactive in experiment [4], in experiment [8], in experiment [10] and in experiment [12].
